This passage reports outcome and Potency results from PubChem BioAssay (Tox21).

Structures are written as SMILES. Inconclusive results are not listed. Activity calls are given as the source filed them. Unless noted, the call rests on the fitted dose curve; in most records, active means well fitted curve in the direction sought with a large enough effect in the repeat runs; inconclusive means weak or mixed curves; inactive means no such curve, though single readings can be large; an effect the other way counts as inactive or inconclusive.

Experiment [1] in a line: qHTS assay to identify small molecule agonists of the sonic hedgehog signaling (Shh) pathway (AID 1259368; calls by dose curve;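 further: NIH/3T3-derived 3T3Gli1-Luc cells carrying a stable Gli1-driven firefly luciferase reporter; series mostly up to about 92 µM; nearly all actives have a fitted effect of over 15% in size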). An outline of the steps: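 Stable NIH/3T3 Gli1-Luc reporter clone; 24 hr cpd exposure after a 4 hr settling period; luminescence endpoint.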
A general note: In qHTS, concentration-response curves come from the screen itself.

Experiment [2] is described as follows: qHTS assay to identify small molecule antagonists of the sonic hedgehog signaling (Shh) pathway (AID 1259369; calls by dose curve; further: nearly all actives have a fitted effect of over 45% in size). An outline of the steps: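 Gli1 transcriptional reporter (firefly Luc) in NIH/3T3 background, conditioned-medium activated. 24hr exposure, luminescence endpoint.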
Experiment [3] deals with Estrogen receptor beta (Homo sapiens) (UniProt Q92731). Briefly: qHTS assay to identify small molecule agonists of the estrogen receptor beta (ER-beta) signaling pathway (AID 1259377; active means well fitted activation curve with a large enough effect in the signal ratio in the repeat runs, not every such curve was filed as active; the % refers to the signal ratio). An outline of the steps:
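Screening used GripTite ER-beta-UAS-bla cells held in 2% charcoal-stripped FBS medium. After overnight (16 hr) compound incubation at 37C, beta-lactamase activity was detected with a FRET substrate by fluorescence.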

Experiment [4] has the same target. Description: qHTS assay to identify small molecule antagonists of the estrogen receptor beta (ER-beta) signaling pathway (AID 1259378; active means well fitted inhibition curve with a large enough effect in the signal ratio in the repeat runs, not every such curve was filed as active; the % refers to the signal ratio). An outline of the steps: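 ER-beta-UAS-bla HEK293T cells in 2% charcoal-stripped FBS medium treated with compound plus 1nM final 17-beta-estradiol for 16 hr at 37C. Beta-lactamase reporter read by FRET substrate fluorescence after 2 hours at room temperature.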

Experiment [5] can be described thus: qHTS assay to identify small molecule agonists of the androgen receptor (AR) signaling pathway in the presence of an antagonist - cell viability counter screen (AID 1259379).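 Further: MDA-kb2 human breast cancer cells carrying an MMTV luciferase reporter; series mostly up to about 92 µM; nearly all actives have a fitted effect of over 25% in size.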 An outline of the steps:
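Counter screen for cell viability run in parallel with the AR agonist-mode luciferase assay. MDA-kb2 cells were co-treated with nilutamide (3.0uM final) and compounds, then incubated 16 hr at 37C, and CellTiter-Fluor fluorescence was measured.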

Experiment [6] is described as follows: qHTS assay to identify small molecule agonists of the estrogen receptor beta (ER-beta) signaling pathway - cell viability counter screen (AID 1259380). Further: nearly all actives have a fitted effect of over 30% in size. The method in brief: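 In this qHTS counter screen, HEK293T cells carrying an ER-beta/UAS beta-lactamase reporter, grown in 2% charcoal-stripped FBS, received compound for 16 hr; ATP-based CellTiter-Glo luminescence was then read after 30 min at room temperature.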

Experiment [7] deals with Androgen receptor (Homo sapiens) (UniProt P10275). Description: qHTS assay to identify small molecule agonists of the androgen receptor (AR) signaling pathway in the presence of an antagonist (AID 1259381; calls by dose curve; further: nearly all actives have a fitted effect of over 15% in size). An outline of the steps:
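AR antagonist background: nilutamide 3.0uM final. Cell line: MDA-kb2, MMTV-driven luciferase, responsive to both AR and GR. Exposure 16hr, 37C, no CO2; ONE-Glo luminescence.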

A short description of experiment [8]: qHTS assay to identify small molecule antagonists of the estrogen receptor beta (ER-beta) signaling pathway - cell viability counter screen (AID 1259382). Further: series mostly up to about 92 µM; nearly all actives have a fitted effect of over 55% in size. An outline of the steps:
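HEK293T ER-beta-UAS-bla, 2% charcoal-stripped FBS; compounds + 1nM E2 16 hr 37C; CellTiter-Glo luminescence, 30 min RT.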

The nature of experiment [9]: qHTS assay to identify small molecule agonists or antagonists of the thyroid stimulating hormone receptor (TSHR) signaling pathway - wild type cell line counter screen (AID 1259384; calls by dose curve). An outline of the steps: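 Wild-type Hek293 cells, 800/well, 18 h at 37C, then compound with Ro20-1724 for 30 min RT. cAMP by HTRF (cAMP-d2/anti-cAMP cryptate), 1 h RT, fluorescence read. 15 concentrations, triplicates.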

Experiment [10] has as its target Thyrotropin receptor (Homo sapiens) (UniProt P16473). Briefly: qHTS assay to identify small molecule antagonists of the thyroid stimulating hormone receptor (TSHR) signaling pathway (AID 1259385; calls by dose curve; further: nearly all actives have a fitted effect of over 20% in size). An outline of the steps:
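TSHR-HEK293 cells (800/well) plated 18 h, then compounds with Ro20-1724 and TSH at 1.5 ng/mL final, 30 min at room temperature. cAMP quantified by HTRF (cAMP-d2/anti-cAMP-cryptate, 1 h); 15 concentrations in triplicate.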

A short description of experiment [11]: qHTS assay to identify small molecule agonists of the estrogen receptor alpha (ER-alpha) signaling pathway in the presence of an antagonist - cell viability counter screen (AID 1259386).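 Further: cells exposed to compounds for 22 h at 37 °C before the viability read; nearly all actives have a fitted effect of over 30% in size.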 Further: potency means the concentration at half of the fitted maximal effect. The method in brief: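 Steps: 5-day stripped-FBS culture; seed and incubate 24hr; add ICI-182,780 (10.0nM final); pin 15-point compound titration; incubate 22hr at 37C; add CellTiter-Fluor at 21hr; read fluorescence.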

For experiment [12], the target named is Progesterone receptor (Homo sapiens) (UniProt P06401). Briefly: qHTS assay to identify small molecule agonists of the progesterone receptor (PR) signaling pathway (AID 1346784; calls by dose curve; further: nearly all actives have a fitted effect of over 30% in size). An outline of the steps:
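Seed PR-UAS-bla HEK 293T cells (2% charcoal-stripped FBS), incubate 6 hr at 37C; add compounds in DMSO, 16 hr at 37C; add LiveBLAzer B/G substrate, 2 hr RT; read fluorescence intensity.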

Experiment [13] has the same target. Description: qHTS assay to identify small molecule antagonists of the progesterone receptor (PR) signaling pathway (AID 1346795; active means well fitted inhibition curve with a large enough effect in the signal ratio in the repeat runs, not every such curve was filed as active; the % refers to the signal ratio). The method in brief: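 Screening used a GripTite HEK293T line with PR-responsive UAS-beta-lactamase. Cells were challenged with compound in the presence of 1 nM R5020 final for 16 hr at 37C; B/G FRET substrate, 2 hr room temperature, fluorescence.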

A short description of experiment [14]: qHTS assay to identify small molecule antagonists of the progesterone receptor (PR) signaling pathway - cell viability counter screen (AID 1346798). Further: series mostly up to about 92 µM; nearly all actives have a fitted effect of over 50% in size. The method in brief:
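Measures cytotoxicity in parallel with the PR antagonist reporter read: HEK293T PR-UAS-bla cells get compound and R5020 for 16 hr, and remaining viable cells are quantified by CellTiter-Glo luminescence.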

Experiment [15] in a line: qHTS assay to identify small molecule agonists of the progesterone receptor (PR) signaling pathway - cell viability counter screen (AID 1346799; calls by dose curve; further: nearly all actives have a fitted effect of over 45% in size). An outline of the steps: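 Using the same plates as the PR reporter screen, HEK293T PR-UAS-bla cells received compounds for 16 hr at 37C and were then lysed with CellTiter-Glo; luminescence was read 30 min later at room temperature.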

A short description of experiment [16]: qHTS assay to identify small molecule agonists of the TGF-beta/Smad signaling pathway - cell viability counter screen (AID 1346829). Further: top concentration of the series differs between compounds; nearly all actives have a fitted effect of over 45% in size. An outline of the steps: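 Cytotoxicity counter screen: CellTiter-Glo luminescence (30 min, room temperature) measured in the SBE-bla HEK 293T reporter wells after 5 hr compound treatment at 37 C and the 2 hr substrate step.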

The nature of experiment [17]: qHTS assay to identify small molecule agonists of the TGF-beta/Smad signaling pathway (AID 1346859; active means well fitted activation curve with a large enough effect in the signal ratio in the repeat runs, not every such curve was filed as active; the % refers to the signal ratio; further: series mostly up to about 77 µM). An outline of the steps: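 Beta-lactamase reporter activity downstream of Smad binding elements was measured in stably transfected HEK 293T cells; compounds were incubated for 5 hr, substrate for 2 hr at room temperature.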
Experiment [18] deals with Thyrotropin-releasing hormone receptor (Homo sapiens) (UniProt P34981). Briefly: qHTS assay to identify small molecule antagonists of the thyrotropin-releasing hormone receptor (TRHR) signaling pathway (AID 1346877; active means well fitted inhibition curve with a large enough effect in the repeat runs, not every such curve was filed as active; further: series mostly up to about 51 µM). An outline of the steps: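 Human TRHR in HEK293 cells; inhibition of the intracellular calcium rise triggered by 1 nM TRH was followed by fluorescence over 3 min. Compounds were run at 15 concentrations, three replicates each.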
Chain of Thyrotropin-releasing hormone receptor (Homo sapiens) (P34981 whole entry, looked up): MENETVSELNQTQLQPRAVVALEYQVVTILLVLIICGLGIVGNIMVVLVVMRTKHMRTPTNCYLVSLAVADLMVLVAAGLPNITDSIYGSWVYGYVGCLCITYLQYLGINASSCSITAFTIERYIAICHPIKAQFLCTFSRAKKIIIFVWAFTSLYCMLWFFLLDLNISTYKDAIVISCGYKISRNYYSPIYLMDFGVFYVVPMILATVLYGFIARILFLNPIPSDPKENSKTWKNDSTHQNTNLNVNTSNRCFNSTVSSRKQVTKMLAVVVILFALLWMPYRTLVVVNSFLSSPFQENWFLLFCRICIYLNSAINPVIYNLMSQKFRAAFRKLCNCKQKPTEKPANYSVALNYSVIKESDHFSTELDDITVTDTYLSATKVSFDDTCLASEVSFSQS

Experiment [19] in a line: qHTS assay to identify small molecule antagonists of the TGF-beta/Smad signaling pathway - cell viability counter screen (AID 1346824). Further: nearly all actives have a fitted effect of over 50% in size. An outline of the steps: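 SBE-bla HEK 293T cells, incubated overnight, then compound plus 0.25 ng/mL TGF-beta1 (stock added) for 5 hr at 37 C. Viability was read in the same wells by CellTiter-Glo luminescence after 30 min at room temperature.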

The target in experiment [20] is Estrogen receptor (Homo sapiens) (UniProt P03372). Description: qHTS assay to identify small molecule agonists of the estrogen receptor alpha (ER-alpha) signaling pathway in the presence of an antagonist (AID 1259383; calls by dose curve; further: top concentration of the series differs between compounds; nearly all actives have a fitted effect of over 15% in size). An outline of the steps:
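ER-alpha agonism measured under antagonist challenge: 10.0nM ICI-182,780 (final) plus compound, 15 concentrations, 22hr, VM7Luc4E2 ERE-luciferase cells. Read by luminescence.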

Chain of Androgen receptor (Homo sapiens) (P10275 whole entry, looked up): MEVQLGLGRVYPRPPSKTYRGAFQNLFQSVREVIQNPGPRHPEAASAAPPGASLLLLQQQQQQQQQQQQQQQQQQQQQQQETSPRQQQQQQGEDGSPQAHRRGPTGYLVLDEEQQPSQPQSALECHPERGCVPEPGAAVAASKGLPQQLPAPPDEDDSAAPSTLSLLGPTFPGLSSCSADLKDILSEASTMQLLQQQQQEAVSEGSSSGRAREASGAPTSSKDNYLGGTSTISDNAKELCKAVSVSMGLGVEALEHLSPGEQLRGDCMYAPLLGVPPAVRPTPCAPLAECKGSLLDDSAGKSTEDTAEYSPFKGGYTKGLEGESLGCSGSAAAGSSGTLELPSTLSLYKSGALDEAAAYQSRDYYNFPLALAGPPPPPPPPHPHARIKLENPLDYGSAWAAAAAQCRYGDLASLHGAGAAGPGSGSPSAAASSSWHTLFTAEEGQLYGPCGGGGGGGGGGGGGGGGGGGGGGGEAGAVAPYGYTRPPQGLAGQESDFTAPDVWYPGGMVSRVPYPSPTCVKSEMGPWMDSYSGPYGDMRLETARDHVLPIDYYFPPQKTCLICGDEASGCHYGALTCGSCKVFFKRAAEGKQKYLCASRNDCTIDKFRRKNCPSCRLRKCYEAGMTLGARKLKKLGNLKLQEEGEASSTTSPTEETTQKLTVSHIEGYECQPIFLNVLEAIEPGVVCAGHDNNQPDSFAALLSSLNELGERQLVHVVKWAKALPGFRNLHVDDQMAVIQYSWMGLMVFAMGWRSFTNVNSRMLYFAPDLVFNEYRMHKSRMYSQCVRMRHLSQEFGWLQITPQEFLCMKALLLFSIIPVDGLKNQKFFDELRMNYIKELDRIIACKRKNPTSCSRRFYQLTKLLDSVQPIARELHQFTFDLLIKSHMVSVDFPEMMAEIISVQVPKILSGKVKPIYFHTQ
Chain of Estrogen receptor (Homo sapiens) (P03372 whole entry, looked up): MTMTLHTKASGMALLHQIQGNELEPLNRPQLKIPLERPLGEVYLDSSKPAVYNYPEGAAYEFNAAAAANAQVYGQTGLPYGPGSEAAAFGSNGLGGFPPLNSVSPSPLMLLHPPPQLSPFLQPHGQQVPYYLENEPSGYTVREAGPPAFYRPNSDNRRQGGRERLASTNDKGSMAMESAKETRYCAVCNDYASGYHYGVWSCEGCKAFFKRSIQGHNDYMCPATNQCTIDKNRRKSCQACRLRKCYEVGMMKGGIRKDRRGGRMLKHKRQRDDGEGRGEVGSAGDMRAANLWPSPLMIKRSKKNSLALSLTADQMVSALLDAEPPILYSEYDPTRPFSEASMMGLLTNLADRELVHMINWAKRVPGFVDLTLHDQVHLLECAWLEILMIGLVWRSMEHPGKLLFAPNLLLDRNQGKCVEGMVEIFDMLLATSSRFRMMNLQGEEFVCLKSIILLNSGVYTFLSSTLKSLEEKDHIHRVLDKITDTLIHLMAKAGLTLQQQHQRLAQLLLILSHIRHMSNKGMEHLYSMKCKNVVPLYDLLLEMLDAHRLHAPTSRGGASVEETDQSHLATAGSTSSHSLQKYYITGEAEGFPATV
Chain of Estrogen receptor beta (Homo sapiens) (Q92731 whole entry, looked up): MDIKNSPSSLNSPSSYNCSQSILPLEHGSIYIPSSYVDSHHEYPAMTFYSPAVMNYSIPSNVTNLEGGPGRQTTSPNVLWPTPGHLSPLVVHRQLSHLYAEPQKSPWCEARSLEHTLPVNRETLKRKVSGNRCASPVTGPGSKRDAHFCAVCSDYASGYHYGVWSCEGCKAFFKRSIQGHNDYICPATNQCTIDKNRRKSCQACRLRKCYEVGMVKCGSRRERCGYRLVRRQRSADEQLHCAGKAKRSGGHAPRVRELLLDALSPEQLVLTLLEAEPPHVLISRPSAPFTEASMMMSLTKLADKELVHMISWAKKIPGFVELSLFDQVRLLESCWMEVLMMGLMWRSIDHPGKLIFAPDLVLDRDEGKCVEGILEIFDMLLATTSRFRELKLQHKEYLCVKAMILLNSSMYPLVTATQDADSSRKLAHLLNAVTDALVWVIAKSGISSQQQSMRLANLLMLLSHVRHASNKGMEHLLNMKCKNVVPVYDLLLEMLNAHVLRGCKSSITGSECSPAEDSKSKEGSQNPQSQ
Chain of Progesterone receptor (Homo sapiens) (P06401 whole entry, looked up): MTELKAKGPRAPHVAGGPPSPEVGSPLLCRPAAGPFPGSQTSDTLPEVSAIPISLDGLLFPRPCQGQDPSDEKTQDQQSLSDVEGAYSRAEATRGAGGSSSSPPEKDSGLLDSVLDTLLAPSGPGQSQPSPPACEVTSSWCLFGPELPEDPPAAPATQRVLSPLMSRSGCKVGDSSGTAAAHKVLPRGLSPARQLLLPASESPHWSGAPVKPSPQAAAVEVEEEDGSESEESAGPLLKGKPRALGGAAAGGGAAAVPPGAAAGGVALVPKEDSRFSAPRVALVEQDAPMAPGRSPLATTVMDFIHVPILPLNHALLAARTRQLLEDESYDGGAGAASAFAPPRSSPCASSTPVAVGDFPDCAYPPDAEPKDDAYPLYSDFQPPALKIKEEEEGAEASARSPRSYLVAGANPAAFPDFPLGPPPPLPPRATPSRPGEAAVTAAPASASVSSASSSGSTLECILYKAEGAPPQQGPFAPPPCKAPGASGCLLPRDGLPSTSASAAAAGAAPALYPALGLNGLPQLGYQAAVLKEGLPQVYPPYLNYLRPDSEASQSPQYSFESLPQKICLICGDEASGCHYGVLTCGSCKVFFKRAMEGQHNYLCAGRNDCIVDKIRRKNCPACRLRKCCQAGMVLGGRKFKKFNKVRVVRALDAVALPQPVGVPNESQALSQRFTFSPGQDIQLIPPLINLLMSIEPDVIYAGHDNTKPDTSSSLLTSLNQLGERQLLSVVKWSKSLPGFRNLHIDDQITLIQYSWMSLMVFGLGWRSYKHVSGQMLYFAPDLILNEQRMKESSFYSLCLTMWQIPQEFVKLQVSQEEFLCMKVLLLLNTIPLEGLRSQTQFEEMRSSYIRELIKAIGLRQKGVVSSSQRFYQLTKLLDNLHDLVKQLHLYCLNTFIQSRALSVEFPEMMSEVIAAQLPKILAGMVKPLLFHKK
Chain of Thyrotropin receptor (Homo sapiens) (P16473 whole entry, looked up): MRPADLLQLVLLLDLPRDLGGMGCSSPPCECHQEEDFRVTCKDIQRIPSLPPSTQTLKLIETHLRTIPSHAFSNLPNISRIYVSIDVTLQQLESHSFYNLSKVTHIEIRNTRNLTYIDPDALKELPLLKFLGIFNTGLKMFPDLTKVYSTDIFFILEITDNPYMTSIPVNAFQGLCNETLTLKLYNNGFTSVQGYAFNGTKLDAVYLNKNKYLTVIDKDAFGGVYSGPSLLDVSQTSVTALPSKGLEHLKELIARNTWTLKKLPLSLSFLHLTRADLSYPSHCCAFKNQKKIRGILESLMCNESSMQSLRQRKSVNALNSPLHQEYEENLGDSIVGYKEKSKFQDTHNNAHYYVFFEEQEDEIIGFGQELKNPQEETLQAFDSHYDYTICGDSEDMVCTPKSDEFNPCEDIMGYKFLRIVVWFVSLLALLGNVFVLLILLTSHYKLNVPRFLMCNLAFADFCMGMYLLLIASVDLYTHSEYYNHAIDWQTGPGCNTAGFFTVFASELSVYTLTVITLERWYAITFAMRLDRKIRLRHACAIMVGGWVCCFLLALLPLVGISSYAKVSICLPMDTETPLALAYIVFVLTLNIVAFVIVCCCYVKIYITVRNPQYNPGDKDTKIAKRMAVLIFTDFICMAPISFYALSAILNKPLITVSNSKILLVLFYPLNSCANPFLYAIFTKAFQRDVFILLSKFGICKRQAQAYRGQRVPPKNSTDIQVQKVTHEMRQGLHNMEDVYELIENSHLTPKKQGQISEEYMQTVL

Take `C[C@@H]1O[C@@H](OC[C@H]2O[C@@H](Oc3c(-c4ccc(O)c(O)c4)oc4cc(O)cc(O)c4c3=O)[C@H](O)[C@@H](O)[C@@H]2O)[C@H](O)[C@H](O)[C@H]1O`: the result in experiment [1], in experiment [9], in experiment [10], in [17] and in experiment [18] was inactive. In addition, the Potency entry in experiment [2], in experiment [3], in experiment [4], in experiment [5], in [6] and in [7] was “inactive” in each case. Also, the Potency result in experiment [8], in experiment [12], in experiment [13], in experiment [14], in [15] and in experiment [16] was “inactive” in each case. Further, the Potency in experiment [11] is 54.9 µM (active).

Consider `Nc1nc2ncc(CNc3ccc(C(=O)N[C@@H](CCC(=O)O)C(=O)O)cc3)nc2c(=O)[nH]1`, for which the compound was called inactive in experiment [1], in experiment [9], in experiment [10] and in experiment [17]. The Potency result in [2], in [3], in experiment [4], in experiment [6], in [7] and in experiment [8] was “inactive” each time. Besides, the Potency entry in [11], in [12], in experiment [13], in [14], in experiment [15] and in [16] was “inactive” in each case.

`CNC[C@H](O)[C@@H](O)[C@H](O)[C@H](O)CO`: the compound was classed as inactive in experiment [1], in experiment [9], in experiment [10], in experiment [17] and in experiment [18]. In addition, the Potency result in experiment [2], in [3], in experiment [4], in experiment [6], in experiment [8] and in [11] was “inactive” in each case. Also, the Potency entry in experiment [12], in experiment [13], in experiment [14], in experiment [19] and in [16] was “inactive” throughout.

As for `OC1CCCC1`, the outcome in experiment [1], in experiment [9], in experiment [10], in experiment [17] and in experiment [18] was inactive. The Potency entry in experiment [2], in experiment [3], in experiment [4], in experiment [5], in experiment [6] and in [8] was “inactive” each time. Besides, the Potency entry in experiment [20], in [11], in experiment [12], in [13], in experiment [14] and in experiment [19] was “inactive” in each case. In experiment [16], the Potency result was “inactive”.

For the compound `CCCCNC(N)=O`, the call in experiment [1], in experiment [17] and in experiment [18] was inactive. In addition, the Potency entry in experiment [2], in experiment [3], in experiment [4], in [6], in [8] and in [11] was “inactive” in each case. Besides, the Potency entry in [12], in [13], in experiment [14], in experiment [15], in experiment [19] and in [16] was “inactive” each time.

`Cc1ccc(C)c(C)c1`: the compound was classed as inactive in experiment [1], in experiment [9], in [10], in experiment [17] and in experiment [18]. Besides, the Potency result in experiment [2], in experiment [3], in experiment [4], in experiment [6], in [7] and in [8] was “inactive” throughout. For the same compound, the Potency result in experiment [20], in experiment [11], in experiment [12], in [13], in experiment [14] and in experiment [15] was “inactive” throughout. Moreover, the Potency entry in experiment [19] and in experiment [16] was “inactive” each time.

Regarding `O=C(Cl)c1c(Cl)c(Cl)c(C(=O)Cl)c(Cl)c1Cl`, the outcome in experiment [1], in experiment [17] and in [18] was inactive. The Potency result in [2], in experiment [3], in [4], in experiment [5], in experiment [6] and in experiment [8] was “inactive” in each case. For the same compound, the Potency result in experiment [20], in experiment [11], in experiment [12], in experiment [13], in experiment [14] and in [16] was “inactive” in each case.

For `NCc1cccc(CN)c1`, the call in experiment [1], in experiment [9], in experiment [10], in experiment [17] and in experiment [18] was inactive. For the same compound, the Potency entry in experiment [2], in [3], in [4], in [6], in experiment [8] and in experiment [20] was “inactive” throughout. Besides, the Potency result in experiment [11], in experiment [12], in experiment [13], in [14], in [15] and in [19] was “inactive” each time. Besides, the Potency entry in experiment [16] was “inactive”.
